Measured values reported in PubChem BioAssay (NCI).
This is part of a sample that, as a whole, favours compounds with a hit. Of some 79,000 tested, about 15% had one in any assay. Unmarked numbers belong to inactive results. Calls of active or inactive are those of the source. No stated cut-off is given here; in the data, active means growth inhibition above about 70%; inactive means the rest.

Key:
[1] = NCI Yeast Anticancer Drug Screen. Data for the rad52 strain (AID 147);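 further: 0% = growth of vehicle-treated control cultures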; details: S. cerevisiae rad52 mutant growth inhibition, hits give high values
Outline: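 Measured: yeast growth inhibition. System: strain with a defined DNA damage repair alteration. Reference: vehicle-treated control cultures.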

[2] = NCI Yeast Anticancer Drug Screen. Data for the wt1 strain (AID 149);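 further: 0% = growth of vehicle-treated wt1 cultures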; details: S. cerevisiae wt1 strain (SPY 50644) growth inhibition, hits give high values
Outline: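 wt1 yeast, compound-treated; % growth inhibition vs vehicle control.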

[3] = NCI Yeast Anticancer Drug Screen. Data for the rad50EPP+ strain (AID 151);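 further: 0% = growth of vehicle-treated control cultures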; details: S. cerevisiae rad50 mutant strain, hits give high values
Outline: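 One strain with a rad50 alteration (rad50EPP+) was compound-treated, its growth then compared to that of vehicle controls.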

[4] = NCI Yeast Anticancer Drug Screen. Data for the rad50 strain (AID 155);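 further: 0% = growth of vehicle-only cultures of the same strain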; details: S. cerevisiae rad50 strain growth inhibition, hits give high values
Outline: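 Genetically altered yeast (DNA repair pathway); compound treatment; growth inhibition vs vehicle ctrl.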

[5] = NCI Yeast Anticancer Drug Screen. Data for the mec2-1 strain (AID 157); details: S. cerevisiae mec2-1 strain, hits give high values
Outline: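 Test agents were screened against the mec2-1 yeast strain, with defined DNA repair or cell cycle alteration. Growth was scored as inhibition against vehicle-only controls.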

[6] = NCI Yeast Anticancer Drug Screen. Data for the rad14 strain (AID 159);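 further: 0% = growth of vehicle-treated control cultures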; details: S. cerevisiae rad14 strain growth inhibition, hits give high values
Outline: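 Test compounds were applied to a repair-deficient yeast strain. Its growth was then compared with that of cultures given vehicle alone, and inhibition was expressed relative to those controls.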

[7] = NCI Yeast Anticancer Drug Screen. Data for the sgs1 mgt1 strain (AID 161);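 further: 0% = growth of cultures given vehicle only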; details: S. cerevisiae sgs1 mgt1 strain, hits give high values
Outline: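 Test agents were incubated with a DNA-repair-mutant yeast strain. Growth was then read and compared against vehicle-treated controls.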

[8] = NCI Yeast Anticancer Drug Screen. Data for the CLN2oe strain (AID 163);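 further: 0% = growth of vehicle-only control cultures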; details: S. cerevisiae CLN2oe strain, hits give high values
Outline: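 Here, growth inhibition in a cell-cycle-altered yeast strain after compound exposure was quantified against vehicle control growth.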

[9] = NCI Yeast Anticancer Drug Screen. Data for the cln2 rad14 strain (AID 165);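 further: 0% = growth equal to vehicle treated cultures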; details: S. cerevisiae cln2 rad14 strain, hits give high values
Outline: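 Growth of compound-exposed yeast (cln2 rad14 genotype) measured and expressed as inhibition relative to vehicle.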

[10] = NCI Yeast Anticancer Drug Screen. Data for the bub3 strain (AID 167); details: S. cerevisiae bub3 mutant strain, hits give high values
Outline: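 Yeast carrying a defined mutation is treated with each compound, and growth is compared with that of vehicle-exposed cells to give inhibition.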

[11] = NCI Yeast Anticancer Drug Screen. Data for the wt2 strain (AID 169);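 further: 0% = growth of vehicle-treated yeast cultures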; details: S. cerevisiae wt2 strain growth inhibition, hits give high values
Outline: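 Genetically defined yeast strains from a DNA-repair/cell-cycle panel were used. Compound-exposed yeast growth was measured, and the inhibition was calculated relative to vehicle treatment.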

[12] = NCI Yeast Anticancer Drug Screen. Data for the mlh1 strain (AID 171);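 further: 0% = growth of vehicle-treated control cultures of the same strain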; details: S. cerevisiae mlh1 strain growth inhibition, hits give high values
Outline: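 Here the genetically defined yeast mutant is grown with each compound, and the extent to which its growth falls below that of vehicle-exposed cells is reported.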

[13] = NCI Yeast Anticancer Drug Screen. Data for the sgs1 strain (AID 173);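 further: 0% = growth of vehicle-only control cultures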; details: S. cerevisiae sgs1 mutant, hits give high values
Outline: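 Relative growth inhibition, referenced to vehicle, was determined in a yeast strain with a defined alteration affecting DNA damage repair or cell cycle control after compound exposure.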

[14] = NCI Yeast Anticancer Drug Screen. Data for the mlh1 rad18 strain (AID 175); details: S. cerevisiae mlh1 rad18 strain growth inhibition, hits give high values
Outline: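 In this whole-cell yeast screen, a strain with altered DNA damage repair is challenged with compound, and its growth is measured against matched vehicle-treated controls.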

[15] = NCI Yeast Anticancer Drug Screen. Data for the rad18 strain (AID 177); details: S. cerevisiae rad18 mutant growth inhibition, hits give high values
Outline: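 Screen uses a yeast strain with a defined lesion in DNA damage repair; compound effect is read as loss of growth compared to untreated vehicle cultures.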

[16] = at 5.0 µM (retest, dose inferred, filed as 0.5)
[17] = at 50.0 µM (retest, dose inferred, filed as 5.0)

`O=Cc1coc2ccccc2c1=O` showed a growth inhibition ([1]; at 1.2 µM) of -9%, a growth inhibition ([1]; at 3.7 µM) of 3% and a growth inhibition ([1]; at 11.0 µM) of 11%. For the same compound, the growth inhibition ([1]; at 33.0 µM) was 22%, the growth inhibition ([1]; at 100.0 µM) was 48% and the growth inhibition ([2]; at 1.2 µM) was 10%. For the same compound, the growth inhibition ([2]; at 3.7 µM) was 19%, the growth inhibition ([2]; at 11.0 µM) was 18% and the growth inhibition ([2]; at 33.0 µM) was 22%. It also gave a growth inhibition ([2]; at 100.0 µM) of 42%, a growth inhibition ([3]; at 1.2 µM) of 2% and a growth inhibition ([3]; at 3.7 µM) of 11%. The growth inhibition ([3]; at 11.0 µM) was 28%, the growth inhibition ([3]; at 33.0 µM) was 66% and the growth inhibition ([3]; at 100.0 µM) was 91% (active). The growth inhibition ([4]; at 1.2 µM) was -23%, the growth inhibition ([4]; at 3.7 µM) was 10% and the growth inhibition [4, 16] was 12%. The growth inhibition ([4]; at 11.0 µM) was 17%, the growth inhibition ([4]; at 33.0 µM) was 24% and the growth inhibition [4, 17] was 26%. The growth inhibition ([4]; at 50.0 µM) was 20.4%, the growth inhibition ([4]; at 100.0 µM) was 57% and the growth inhibition ([5]; at 1.2 µM) was -7%. The growth inhibition ([5]; at 3.7 µM) was 12%, the growth inhibition [5, 16] was -15% and the growth inhibition ([5]; at 11.0 µM) was 18%. The growth inhibition ([5]; at 33.0 µM) was 18%, the growth inhibition [5, 17] was 70% (active) and the growth inhibition ([5]; at 50.0 µM) was 35.2%. For the same compound, the growth inhibition ([5]; at 100.0 µM) was 65%, the growth inhibition ([6]; at 1.2 µM) was -16% and the growth inhibition ([6]; at 3.7 µM) was -7%. The growth inhibition ([6]; at 11.0 µM) was 8%, the growth inhibition ([6]; at 33.0 µM) was 16% and the growth inhibition ([6]; at 100.0 µM) was 95% (active). For the same compound, the growth inhibition [7, 16] was 9%, the growth inhibition [7, 17] was 98% (active) and the growth inhibition ([7]; at 50.0 µM) was 89.7% (active). It also gave a growth inhibition ([8]; at 1.2 µM) of -1%, a growth inhibition ([8]; at 3.7 µM) of 25% and a growth inhibition ([8]; at 11.0 µM) of 27%. The growth inhibition ([8]; at 33.0 µM) was 2%, the growth inhibition ([8]; at 100.0 µM) was 40% and the growth inhibition [9, 16] was 6%. For the same compound, the growth inhibition [9, 17] was 19%, the growth inhibition ([9]; at 50.0 µM) was 75.2% (active) and the growth inhibition ([10]; at 1.2 µM) was 5%. It also gave a growth inhibition ([10]; at 3.7 µM) of 13%, a growth inhibition [10, 16] of 2% and a growth inhibition ([10]; at 11.0 µM) of 8%. The growth inhibition ([10]; at 33.0 µM) was 15%, the growth inhibition [10, 17] was 87% (active) and the growth inhibition ([10]; at 50.0 µM) was 88.8% (active). It also gave a growth inhibition ([10]; at 100.0 µM) of 51%, a growth inhibition ([11]; at 1.2 µM) of -17% and a growth inhibition ([11]; at 3.7 µM) of -11%. The growth inhibition ([11]; at 11.0 µM) was 3%, the growth inhibition ([11]; at 33.0 µM) was 12% and the growth inhibition ([11]; at 100.0 µM) was 99% (active). For the same compound, the growth inhibition ([12]; at 1.2 µM) was 1%, the growth inhibition ([12]; at 3.7 µM) was 5% and the growth inhibition ([12]; at 11.0 µM) was 24%. The growth inhibition ([12]; at 33.0 µM) was 30%, the growth inhibition ([12]; at 100.0 µM) was 61% and the growth inhibition ([13]; at 1.2 µM) was 0%. The growth inhibition ([13]; at 3.7 µM) was 14%, the growth inhibition ([13]; at 11.0 µM) was 23% and the growth inhibition ([13]; at 33.0 µM) was 32%. For the same compound, the growth inhibition ([13]; at 100.0 µM) was 60%, the growth inhibition [14, 16] was -1% and the growth inhibition [14, 17] was 16%. It also gave a growth inhibition ([14]; at 50.0 µM) of 62.4%, a growth inhibition ([15]; at 1.2 µM) of 5% and a growth inhibition ([15]; at 3.7 µM) of 19%. The growth inhibition ([15]; at 11.0 µM) was 18%, the growth inhibition ([15]; at 33.0 µM) was 20% and the growth inhibition ([15]; at 100.0 µM) was 67%.
